Bioassay records as filed in PubChem.
Only some compounds are listed: those with a hit (about 7.7% of all), similar ones and a draw of the others.
FBPA Giardia inh – inhibitors of Giardia lamblia fructose-1,6-bisphosphate aldolase | A8B2U2 | purified Giardia FBPA | Potency, µM (top dose mostly 59.6 µM), for the others: at the highest dose activity, negative = inhibition, usual class: inhibitors | 290,000 tested, 0.71% active; further: potency means the concentration at half of the fitted maximal effect; nearly all actives have a fitted effect of over 55% in size
Target sequence (A8B2U2 whole entry, looked up): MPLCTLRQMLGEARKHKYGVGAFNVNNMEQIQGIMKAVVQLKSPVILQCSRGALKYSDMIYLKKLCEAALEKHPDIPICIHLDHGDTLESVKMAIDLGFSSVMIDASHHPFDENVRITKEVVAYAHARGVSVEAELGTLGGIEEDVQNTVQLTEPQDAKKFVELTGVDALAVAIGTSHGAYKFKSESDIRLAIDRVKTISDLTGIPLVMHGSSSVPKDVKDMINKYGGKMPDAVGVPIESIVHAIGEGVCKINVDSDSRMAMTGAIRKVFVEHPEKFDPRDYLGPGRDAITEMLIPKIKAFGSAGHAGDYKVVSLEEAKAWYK
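Giardia FBPA (40 nM reagent) was preincubated 10 min at RT with compound (up to 57.5 uM final), then substrate plus GAPDH/TPI/NAD/arsenate coupling system with diaphorase/resazurin was added; resorufin fluorescence (525/598 nm) was read after 20 min.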
RE007 growth inh – less growth of the S. pombe RE007 Vpr strain; S. pombe RE007 Vpr strain, BacTiter-Glo ATP luminescence, 24 h; Potency, µM (titrated, usually from 92.2 µM), inactives show at the top dose activity change, negative = less growth, hits mostly inhibitors; AID 651644; 360,000 tested, 0.21% active; active means well fitted falling curve with a large enough effect; inconclusive means small, poorly fitted or top-dose-only effect; inactive means no such curve, though single readings can be large or run the other way; further: potency means the concentration at half of the fitted maximal effect; nearly all actives have a fitted effect of over 50% in size
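Fission yeast strain RE007, carrying one chromosomally integrated HIV-1 vpr copy, was seeded at OD 0.01 in PMG+AL medium with 23 nL pinned compound. After 24 h at 30 °C and 99% humidity, viability was read by BacTiter-Glo luminescence.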
HCMV inh – human cytomegalovirus inhibition; HFF cells, HCMV-luciferase reporter, 72 h; hits give low values; activity change, negative = inhibition, % at 57.5 µM; AID 1259415; 410,000 tested, 4.5% active; in the data active means activity change below about -60%; inconclusive means no clear call, values can overlap the other calls; inactive means above about -39%
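Luciferase read-out from HCMV-luciferase-infected HFFs (MOI 1 PFU/cell) 72 h post infection at 37C; compounds added after 16 h cell attachment; activity normalized between buffer-only basal and Salinomycin (10uM) inhibitor controls.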
TbPYK inhibitor – T. brucei pyruvate kinase inhibition. Q57TT1. TbPYK enzyme, Kinase-Glo Plus ATP luminescence, 45 min. Potency, µM (highest dose often 76.8 µM), for inactives: top-dose activity, negative = inhibition, hits mostly inhibitors. 410,000 tested, 0.12% active. AID 624173; further: potency means the concentration at half of the fitted maximal effect; nearly all actives have a fitted effect of over 50% in size
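In this concentration-response screen, enzyme-free wells defined baseline while DMSO plates tracked drift. Each reaction combined TbPYK, substrate, compound and 130 uM ADP for 45 min at room temperature. Kinase-Glo Plus luminescence gave the signal.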
FMDV inh – foot and mouth disease virus antiviral activity. FMDV antiviral cell-based qHTS. Potency, µM (highest dose often 57.9 µM), for the others: at the highest dose activity change, negative = inhibition, actives largely listed as inhibitors. 410,000 tested, 1.2% active. AID 1159524; calls by dose curve; tested in HEK293T cells; further: read-out not given here; potency means the concentration at half of the fitted maximal effect; nearly all actives have a fitted effect of over 45% in size
Sm TGR inh – inhibitors of Schistosoma mansoni thioredoxin glutathione reductase; Q962Y6; purified TGR, DTNB reduction, TNB absorbance 405 nm; Potency, µM (top dose mostly 114 µM), for the others: at the top dose activity change, negative = inhibition, hits mostly inhibitors; 360,000 tested, 3% active; AID 485364; further: potency means the concentration at half of the fitted maximal effect; nearly all actives have a fitted effect of over 60% in size
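TGR 20 nM + NADPH 100 uM (dispensed conc.), cpd preinc 15 min RT; start with NADPH (500 uM addition) then DTNB (15 mM addition). Kinetic TNB absorbance, 405 nm filter. Four-parameter Hill fit across titration.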
The depositor's hits bear a star; ? = inconclusive; · = not tested or not shown; + = active, no number; ! = not active in a repeat; [ ] = dose if it differs, or a comment. Unless noted, the call rests on the fitted dose curve; in most records, active means well fitted curve in the direction sought with a large enough effect; inconclusive means small, poorly fitted or top-dose-only effect, or another doubt; inactive means no such curve, though single readings can be large; an effect the other way counts as inactive or inconclusive. On the % scale 0 is the no-effect control and ±100 the full control effect.

SMILES | FBPA Giardia inh | RE007 growth inh | HCMV inh | TbPYK inhibitor | FMDV inh | Sm TGR inh
COc1ccc(-c2cc3nc(-c4ccccc4)cc(N4CCN(C(=O)c5ccoc5)CC4)n3n2)cc1 | · | -21.2% | -18.5 | 3.1% | ? | ·
Cn1ncc2c(Nc3cccc(Cl)c3)nc(Nc3cccc(Cl)c3)nc21 | -11.4% | ? | -66.3* | -0.4% | 40.6% | -0.2%
Cc1ccc2c(c1)c1ncnc(N3CCC4(CC3)OCCO4)c1n2C | -2.2% | · | 77.9 | · | · | 0.0%
C[C@@H](O)CCC[C@H](O)/C=C/[C@H]1[C@H](O)CC(=O)[C@@H]1C/C=C\CCCC(=O)O | -2.1% | · | · | · | · | ·
CC(C)C(C)/C=C/C(C)C1CCC2C3=CCC4CC(=O)CC[C@@]4(C)C3CC[C@]21C (some centres undefined) | -0.3% | · | · | · | -1.0% | ·
Cc1ccc(-n2ncc(C(=O)Nc3ccc4c(c3)OCCO4)c2C2CCN(C(=O)OC(C)(C)C)CC2)cc1C | · | · | + | -0.4%[15.4 µM] | 0.0% | -0.9%
COc1ccc(-n2c(O)c(/C=N/Nc3nc(C)cc(C)n3)c3ccccc3c2=O)cc1OC | -27.0% | 0.1% | -93.6* | -10.2% | -14.2% | 0.1%
CCOCCc1nn2c(=O)cc(COC(=O)c3ccc(NC(=O)C(C)(C)C)cc3)nc2s1 | · | · | 2.4 | 3.3% | ? | -1.1%
Nc1nc(=O)n(C2OC(CO)C(O)C2O)cc1Cl (centres undefined) | 1.7% | · | · | · | -17.8% | ·
CC(C)(O)C1CC[C@@]2(C)C3CCC4[C@@]5(C)CCCC(C)(C)C5C(O)C[C@]4(C)[C@]3(C)CC[C@@H]12 (some centres undefined) | -1.3% | · | · | · | 5.0% | ·
O=C(Nc1ccccc1NC(=O)c1csnn1)c1csnn1 | -28.1% | 0.3% | 18.5 | -7.5% | -0.5% | -2.8%
O=C(Nc1ccc2nc3n(c(=O)c2c1)CCCCC3)c1cc([N+](=O)[O-])ccc1F | · | -2.8% | -72.0* | -10.5% | 31.6µM* | -10.0%
COc1ccc(/C=N/NC(=O)CCn2cnc(-c3ccccc3)c2-c2ccccc2)cc1 | 5.2% | -1.9% | -82.6* | 7.9% | ? | -10.7%
COc1cccc(-c2nc(CS(=O)(=O)CC(=O)NCCc3ccc(OC)cc3OC)c(C)o2)c1 | 2.1% | 18.4% | -25.9 | -1.3% | -15.1% | 25.1µM*!
CCOC(=O)COc1coc(CN2CCN(c3ccccc3)CC2)cc1=O | · | 6.8% | -61.0* | -1.3% | -3.0% | -9.4%
CC(=O)N1c2ccccc2C(CBr)=CC1(C)C | -12.4% | 1.3% | 23.8 | 2.6% | -10.6% | 12.6µM*
O=C(NC1CCCCC1)C1CCCN(S(=O)(=O)c2ccc(F)cc2)C1 (centres undefined) | -7.1% | 11.8% | -81.2* | -1.7% | -12.7% | 23.5%
Cc1ccc(-c2nc3ncccn3c2Nc2ccc3c(c2)OCO3)o1 | -8.5% | -2.4% | 46.6 | -18.1% | 8.9% | ?
Cc1ccc(N(Cc2cc3ccc(C)cc3[nH]c2=O)C(=O)c2ccco2)c(C)c1 | -1.3% | 10.8% | -15.3 | -23.5% | -25.7% | 8.91µM*
CCOc1ccc(Nc2nc3cc(Cl)c(Cl)cc3nc2-n2nc(C)cc2C)cc1 | · | · | 12.4 | 7.3% | -16.8% | 8.5%
CC1OC(O[C@H]2C[C@@H](O)[C@]3(CO)[C@@H]4C(CC[C@]3(O)C2)[C@@]2(O)CC[C@H](C3=CC(=O)OC3)[C@@]2(C)C[C@H]4O)C(O)C(O)C1O (some centres undefined) | · | · | · | 10.9% | · | ·
O=C(CCl)NCCN1C(=O)S/C(=C\c2cccnc2)C1=O | -3.8% | -9.7% | -77.0* | 6.4% | -27.0% | 39.8µM*
COc1ccccc1NC(=O)C(=O)NCCc1csc(-c2cccc(F)c2)n1 | · | · | -0.2 | 3.0% | ? | -1.4%
O=C(Nc1cccc(F)c1)N1CC2(CCN(C(=O)c3ccncc3)CC2)C1 | 11.7% | · | · | 0.0% | -5.6% | ·
CCCCNC(=O)N(O)C1N(/N=C/c2ccccc2F)C(=S)SC1(C)C (centres undefined) | -11.4% | -6.1% | 25.2 | -3.9% | 81.1% | -18.8%
CN(Cc1cccc2cnccc12)C(=O)c1cc(COc2ccc(F)cc2F)on1 | 13.7% | -9.2% | -60.1* | -4.7% | ? | -3.9%
Cc1cccc(NC(=O)/C(C#N)=C\c2cc(C)n(-c3ccc(C(=O)O)cc3)c2C)c1 | -1.1% | 8.1% | -61.0* | -1.3% | -14.2% | ·
